Assay outcomes deposited in PubChem by several laboratories.
Mcl1 Bid PPI: Mcl-1/Bid interaction inhibition. inhibition, % at 21.7 µM. 0.97% of 220,000 active. TR-FRET Mcl-1/Bid-Dy647 peptide binding, 1536-well. AID 1021;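 active means compounds that cut the binding signal by more than half at the single screening dose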;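 further: His-tagged Mcl-1 with europium anti-His antibody binding Bid BH3 peptide; 0% = Mcl-1 plus peptide wells and 100% = peptide-only wells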
Target sequence (Q07820 whole entry, looked up): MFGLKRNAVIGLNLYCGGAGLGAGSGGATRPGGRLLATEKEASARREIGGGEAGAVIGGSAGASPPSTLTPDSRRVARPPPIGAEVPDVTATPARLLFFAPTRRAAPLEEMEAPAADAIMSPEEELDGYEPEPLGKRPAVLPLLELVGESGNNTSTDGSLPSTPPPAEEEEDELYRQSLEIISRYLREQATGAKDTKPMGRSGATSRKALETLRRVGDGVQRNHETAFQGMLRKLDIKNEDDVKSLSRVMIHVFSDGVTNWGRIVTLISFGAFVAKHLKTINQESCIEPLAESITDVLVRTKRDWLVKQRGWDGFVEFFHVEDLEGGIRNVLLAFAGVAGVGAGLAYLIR
Bcl-xL primary: Bcl-xL (human) inhibition. GST-Bcl-xL / FITC-Bim BH3 peptide fluorescence polarization. inhibition, % at 10.9 µM. 0.7% of 320,000 active. AID 2129;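 active means inhibition above the mean of all tested compounds plus 3 SD, cutoff set per campaign, cut at about 30% in these data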;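 further: 0% = DMSO wells and 100% = unlabeled Bim-BH3 peptide competitor; inhibitors lower millipolarization by displacing the labeled peptide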
Target sequence (Q07817 whole entry, looked up): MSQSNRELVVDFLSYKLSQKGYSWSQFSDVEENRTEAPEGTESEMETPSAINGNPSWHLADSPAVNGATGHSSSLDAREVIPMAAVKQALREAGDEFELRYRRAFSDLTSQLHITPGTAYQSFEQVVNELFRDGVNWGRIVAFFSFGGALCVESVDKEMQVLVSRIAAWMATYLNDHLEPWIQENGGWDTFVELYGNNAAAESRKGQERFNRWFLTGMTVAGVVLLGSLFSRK
Mcl1 Noxa PPI: disrupts binding of human Mcl-1 to Noxa peptide. TR-FRET Mcl-1/Noxa peptide binding, 2 h. 1.5% of 220,000 active. AID 1022. inhibition, % at 21.7 µM. Q07820;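 active means compounds that cut the protein-peptide binding signal by more than 50% relative to plate controls in a single-dose test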;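 further: His-tagged Mcl-1 with rhodamine Noxa BH3 peptide and terbium anti-His antibody; 0% = Mcl-1 plus Noxa peptide wells and 100% = peptide-only wells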
MCL1 BIM primary: disrupts human MCL1 binding to BIM-BH3 peptide | Q07820 | inhibition, % at 10.9 µM | GST-MCL1 / FITC-Bim-BH3 fluorescence polarization | 0.68% of 320,000 active;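 active means inhibition above the mean inhibition of all tested compounds plus 3 SD, set per campaign, cut at about 40% in these data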;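 further: 0% = DMSO wells and 100% = unlabeled Bim-BH3 peptide control; higher means more loss of mP so more displacement of Bim peptide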
GLD-1 TGE inh: GLD-1-TGE RNA interaction inhibition (C. elegans) | Q17339 | purified GLD-1 + fluorescein TGE RNA, fluorescence polarization | inhibition, % at 5.96 µM | 0.44% of 320,000 active;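 active means percent inhibition above a per-plate cutoff, the plate mean of test compounds plus 3 SD, cut at about 30% in these data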;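 further: 0% = DMSO wells with GLD-1 and probe and 100% = wells lacking GLD-1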
Bim-Mcl-1: disrupts Bim peptide binding to human Mcl-1; Q07820; Bead-based flow cytometry, Bim peptide-Mcl-1 binding; inhibition, % at 10 µM; 0.1% of 190,000 active; AID 1009; in the data active means inhibition above about 40%;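 further: 0% = no compound tracer wells and 100% = peptide blocker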
GLD-1 TGE cf: confirmation of C. elegans GLD-1 TGE RNA binding inhibitors | inhibition, % at 5.96 µM | 10% of 550 active | shares compounds with GLD-1 TGE inh | GLD-1/FL-TGE RNA fluorescence polarization, biochemical | AID 2459;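 active means average inhibition across triplicates above the hit cutoff set in the primary screen, cut at about 32% in these data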;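 further: 0% = GLD-1 with RNA probe and DMSO and 100% = wells lacking GLD-1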
Numbers without * were called inactive; x = not tested or not shown. The list is not random: actives were taken first. Their share in the collection is about 2.3%.

SMILES	Mcl1 Bid PPI	Bcl-xL primary	Mcl1 Noxa PPI	MCL1 BIM primary	GLD-1 TGE inh	Bim-Mcl-1	GLD-1 TGE cf
CCCCCCOc1ccc(C(=O)O)cc1C#N	12	3	9	9	40*	-3	-3
O/C(=C\c1nc2ccccc2[nH]1)c1cccs1	x	9	x	14	-1	x	x
CCOC(=O)C1=C2NC(=O)c3ccccc3N2C(=O)C1	-29	48*	-1	43*	52*	-1	4
O=C(Nc1ccccc1)N(c1ccccc1)C1C=CS(=O)(=O)C1 (stereo not given)	-14	5	7	4	-3	x	x
O=C(COC(=O)c1ccc(Br)cc1)NCc1ccccc1	-14	6	10	8	41*	-1	4
CN1CCN(CP(=O)(N2CCOCC2)N2CCOCC2)CC1	-8	1	-16	5	43*	-10	0
c1ccc(-c2ccccc2OCCOCCN2CCOCC2)cc1	x	10	x	8	-4	x	x
Clc1ccc(/C=N/c2c(-c3ccco3)nc3ccccn23)cc1	-44	39*	50	47*	45*	3	44*
Cc1ccc(/C=C2/NC(=O)N(Cc3ccccc3F)C2=O)o1	26	18	-17	27	34*	-8	-50
O=C(Nc1ccc(N2CCN(C(=O)c3cccs3)CC2)cc1)c1ccc(Br)o1	x	3	x	1	7	x	x
CCCCNc1c(-c2ccc(SC(C)CC)cc2)nc2cnccn12 (stereo not given)	x	x	x	x	43*	x	3
COc1ccc(NC(=O)c2ccc(OC)c(S(=O)(=O)N3CCCCC3C)c2)cn1 (stereo not given)	x	51*	x	48*	33*	x	28
CCOc1cccc(C2c3c(oc4ccccc4c3=O)C(=O)N2c2ccccn2)c1 (stereo not given)	6	3	-4	4	4	-1	x
O=C(C(=O)N1CCN(c2ccccc2)CC1)c1cn(CC(=O)N2CCCCCC2)c2ccccc12	x	6	x	11	31*	x	7
COc1cc2c(cc1OC)C(c1cc(Br)ccc1O)N(C(C)=O)CC2 (stereo not given)	x	5	x	9	-1	x	x
O=[N+]([O-])c1cc(F)c2cccnc2c1O	-109	-1	-30	-6	-1	x	x
COCCNC(=O)c1c(N)n(CCC2=CCCCC2)c2nc3ccccc3nc12	-10	50*	9	52*	38*	0	21
Cc1cc2ccccc2n1CCNC(=O)c1ccc(Br)o1	-14	34*	5	48*	36*	2	11
COc1ccc(/C=N/c2c(-c3ccco3)nc3ccccn23)cc1OC	-3	39*	35	47*	57*	0	57*
CS(=O)(=O)Nc1ccc(C(=O)NCCSCc2c(F)cccc2Cl)cc1	-18	2	6	-2	37*	0	-3
COc1ccc(OC)c(C(=O)N(C)C2CCCN(Cc3ccccc3F)C2)c1 (stereo not given)	x	7	x	16	39*	x	1
CCNc1nc(NCC)nc(N/N=C/c2ccc(OC)cc2)n1	-16	8	-20	4	-4	x	x
COc1ccc(CNC[C@@H](CCCCN(C)Cc2ccc(OC)cc2)N2C[C@H](c3ccccc3)N(CCc3ccc(Cl)c(Cl)c3)C(=O)C2=O)cc1	6	-6	21	-8	-1	-4	x
O=C(CN1C(=O)NC2(CCCCC2)C1=O)Oc1ccc2c(C(F)(F)F)cc(=O)oc2c1	x	33*	x	39	59*	x	49*
CCCCC(=O)Nc1ccc(NCc2ccc(C)s2)cc1	x	1	x	-6	38*	x	4
SMILES	Mcl1 Bid PPI	Bcl-xL primary	Mcl1 Noxa PPI	MCL1 BIM primary	GLD-1 TGE inh	Bim-Mcl-1	GLD-1 TGE cf
CC[C@@H]1C=C(C(=O)O)[C@H](c2cccc(C)c2)N1S(=O)(=O)c1ccc(C)cc1	x	x	x	x	3	x	x
O=C(Nc1nncs1)c1cc(-c2ccco2)nc2ccccc12	x	x	x	x	5	x	x
COc1ccc2c(c1)Sc1ccccc1N2CCN(C)C	36	1	31	-1	-4	-1	x
COC(=O)c1ccccc1NC(=O)N1CSC[C@H]1C(=O)OC	-2	6	25	11	6	0	x
COc1ccc(CN2CC(=O)N3[C@H]4c5cc(C)ccc5OC[C@@H]4[C@H](c4ccccc4)[C@]3(C)C2=O)cc1	x	x	x	x	33*	x	15
COc1ccc(NC2c3ccccc3C(=O)N2c2ccccn2)cc1 (stereo not given)	-44	12	10	6	3	x	x
CC(=O)Nc1sc(NC(=O)c2ccc(Cl)cc2)nc1-c1cccs1	-19	12	31	7	3	-1	x
COc1ccc(-n2c(Cc3cc(=O)[nH]c(=O)[nH]3)nnc2SCC(=O)NC2CCCC2)cc1	-18	8	4	10	17	0	x
CCC(C)(C)NC(=O)C(c1ccccc1Cl)N(Cc1cccnc1)C(=O)CCC(=O)Nc1cc(C)on1 (stereo not given)	x	10	x	5	-4	x	x
COc1cc(NC(=O)c2cccs2)cc(OC)c1	-8	7	-3	10	52*	-1	-2
COCCCN1CN(S(=O)(=O)c2ccc(Cl)cc2)c2nc3ccccc3nc21	-9	29	10	26	34*	0	0
O=C1C=C(c2cccc(Cl)c2O)C[C@@H](c2ccc(Cl)cc2)C1	x	4	x	5	0	x	x
Cc1ccc(S(=O)(=O)Nc2cc3c(C(=O)Nc4ccccc4)c(C)oc3c3ccccc23)cc1	-26	21	36	22	128*	0	105*
Cc1cc(=O)oc2cc(OCC(=O)Nc3ccc(S(=O)(=O)N(C)C)cc3)ccc12	-3	3	8	-7	7	x	x
CCSC1(SCC)N=C(N)C2(C#N)C(c3ccccc3)NC3=C(CCC3)C12C#N (stereo not given)	-54	27	-1	26	50*	0	-2
NC(=O)c1ccccc1NC(=O)/C=C/c1ccc(Cl)cc1	5	1	29	5	56*	0	-5
CCN1C(=O)N/C(=C/c2ccc(C)o2)C1=O	-81	22	25	28	43*	-5	-10
CC(=O)N1CC=C2C(C#N)=C(N)C(C#N)(C#N)[C@H](c3ccoc3)[C@H]2C1	-19	44*	-10	52*	31*	-4	18
O=C(NCCOc1ccccc1)C1Nc2ccc(OC(F)(F)F)cc2C2C=CCC12 (stereo not given)	x	-3	x	7	0	x	x
COc1ccc(CC(=O)OCCc2cc3cc(OC)c(OC)cc3c(=O)o2)cc1	x	0	x	0	5	x	x
O=C(N/N=C/c1ccc(-c2ccccc2[N+](=O)[O-])o1)c1cncc(Br)c1	-17	23	21	19	7	30	x
CCOC(=O)C1=C(Cc2ccc(OC)cc2)C(=O)c2ccccc2C1=O	1	x	37	x	x	0	x
